# Unmarked numbers belong to inactive results. Inconclusive results are not listed. Where a call stands in place of a potency, no number is given. Activity calls are given as the source filed them. Unless noted, calls come from the whole dose curve; as a rule, active = well fitted curve in the direction sought with a large enough effect; inconclusive = small, poorly fitted or top-dose-only effect, or another doubt; inactive = no such curve, though single readings can be large; an effect the other way counts as inactive or inconclusive.
# Tests used:
# [1] = target: Cytochrome P450 1A2 (Homo sapiens) (UniProt P05177); assay: p450-cyp1a2 (AID 410; calls by dose curve; note: potency is the fitted concentration of half-maximal effect)
# Sequence of Cytochrome P450 1A2 (Homo sapiens) (P05177 whole entry, looked up): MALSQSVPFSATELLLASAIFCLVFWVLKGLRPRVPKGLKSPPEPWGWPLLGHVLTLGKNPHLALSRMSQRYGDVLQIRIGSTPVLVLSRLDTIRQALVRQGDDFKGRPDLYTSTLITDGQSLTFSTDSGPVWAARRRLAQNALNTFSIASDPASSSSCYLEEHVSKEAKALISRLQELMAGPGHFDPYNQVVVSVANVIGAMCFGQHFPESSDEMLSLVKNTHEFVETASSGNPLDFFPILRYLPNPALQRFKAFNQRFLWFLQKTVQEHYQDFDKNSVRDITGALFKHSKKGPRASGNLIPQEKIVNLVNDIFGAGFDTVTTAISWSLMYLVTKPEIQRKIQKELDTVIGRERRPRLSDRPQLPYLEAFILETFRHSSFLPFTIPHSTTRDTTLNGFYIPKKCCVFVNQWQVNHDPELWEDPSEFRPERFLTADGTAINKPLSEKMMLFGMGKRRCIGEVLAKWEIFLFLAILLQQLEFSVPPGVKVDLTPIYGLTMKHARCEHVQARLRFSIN
# Procedure, shortened: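 Inhibition was calculated relative to 57 uM furafylline (full inhibition). The reaction used human CYP1A2 at 20nM with Luciferin-ME at its Km, 100uM, driven by an NADPH-regenerating system for 60 min at room temperature.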
# [2] = target: Mitogen-activated protein kinase 10 (Mus musculus) (UniProt Q61831); assay: JNK3 AlphaScreen Assay (AID 530; active = well fitted curve in either direction with a large enough effect, not every such curve was filed as active;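 note: kinase came from lysate of stimulated human HepG2 cells; signal reports phosphorylation of biotinylated GST-cJun 1-79 at Ser73 with 10 µM ATP; series mostly up to about 57 µM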)
# Procedure, shortened: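 JNK3 came from HepG2 lysates pre-activated with IL-1beta and TNF-alpha and phosphorylated biotinylated GST-cJun (1-79) at 10 uM ATP, pH 7.6, room temperature. Compounds were titrated. AlphaScreen signal used anti-phospho-cJun (Ser73) antibody.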
# [3] = target: 3',5'-cyclic-AMP phosphodiesterase 4B (Homo sapiens) (UniProt Q07343); assay: qHTS Assay for Inhibitors of PDE-IV (AID 607; active = well fitted activation curve with a large enough effect in the main read-out, with a control signal flat, not every such curve was filed as active)
# Sequence of 3',5'-cyclic-AMP phosphodiesterase 4B (Homo sapiens) (Q07343 whole entry, looked up): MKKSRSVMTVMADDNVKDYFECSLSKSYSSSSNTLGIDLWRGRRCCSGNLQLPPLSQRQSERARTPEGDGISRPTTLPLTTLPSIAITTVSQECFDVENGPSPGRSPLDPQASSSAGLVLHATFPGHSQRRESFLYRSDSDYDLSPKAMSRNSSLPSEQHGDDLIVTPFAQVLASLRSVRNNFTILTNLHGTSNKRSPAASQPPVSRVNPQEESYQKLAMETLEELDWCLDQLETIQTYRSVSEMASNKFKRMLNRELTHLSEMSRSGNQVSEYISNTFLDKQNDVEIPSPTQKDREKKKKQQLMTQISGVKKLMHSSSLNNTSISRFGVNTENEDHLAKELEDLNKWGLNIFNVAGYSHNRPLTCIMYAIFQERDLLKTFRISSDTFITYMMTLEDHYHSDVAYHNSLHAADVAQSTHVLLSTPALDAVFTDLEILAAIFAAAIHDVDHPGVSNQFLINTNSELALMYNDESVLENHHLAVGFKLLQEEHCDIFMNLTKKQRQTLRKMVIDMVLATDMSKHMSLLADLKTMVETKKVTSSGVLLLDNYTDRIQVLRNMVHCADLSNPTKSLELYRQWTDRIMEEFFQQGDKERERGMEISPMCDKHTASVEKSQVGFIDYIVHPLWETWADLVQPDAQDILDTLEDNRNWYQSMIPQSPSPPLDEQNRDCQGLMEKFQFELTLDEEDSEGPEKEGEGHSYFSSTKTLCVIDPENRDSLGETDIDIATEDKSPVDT
# Procedure, shortened: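 ACTOne HEK293 cells carry a modified cAMP-gated CNG channel and express endogenous PDE4; plated 1000 cells/well, compounds up to 22.9 uM final. Membrane-potential dye fluorescence (ex 535/em 590) was read; parental cells received 10 uM forskolin + 100 uM RO 20-1724.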
# [4] = target: Cytochrome P450 2C9 (Homo sapiens) (UniProt P11712); assay: qHTS Assay for Inhibitors and Substrates of Cytochrome P450 2C9 (AID 883); note: nearly all actives have a fitted effect of over 60% in size; note: potency is the fitted concentration of half-maximal effect
# Sequence of Cytochrome P450 2C9 (Homo sapiens) (P11712 whole entry, looked up): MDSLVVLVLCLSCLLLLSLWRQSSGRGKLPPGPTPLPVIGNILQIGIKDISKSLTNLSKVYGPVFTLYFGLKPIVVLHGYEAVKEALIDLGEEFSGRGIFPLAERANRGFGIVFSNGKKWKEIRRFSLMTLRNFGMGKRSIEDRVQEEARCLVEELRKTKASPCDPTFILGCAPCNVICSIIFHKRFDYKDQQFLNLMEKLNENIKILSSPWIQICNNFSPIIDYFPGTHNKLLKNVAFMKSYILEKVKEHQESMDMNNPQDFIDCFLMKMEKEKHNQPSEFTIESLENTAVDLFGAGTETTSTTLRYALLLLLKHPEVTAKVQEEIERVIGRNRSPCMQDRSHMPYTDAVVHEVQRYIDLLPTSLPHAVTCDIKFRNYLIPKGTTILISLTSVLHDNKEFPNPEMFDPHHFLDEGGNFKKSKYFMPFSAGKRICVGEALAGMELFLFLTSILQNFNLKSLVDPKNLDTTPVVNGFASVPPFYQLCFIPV
# Procedure, shortened: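 Human CYP2C9 (10nM) hydroxylated Luciferin-H (100uM, at its KM) to luciferin in 25mM KPO4. Compound was preincubated 10 min at 37C, then NADPH regeneration started a 60 min reaction at 37C. Luminescence was read after detection reagent, normalized to 57uM sulphaphenazole.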
# [5] = target: Cytochrome P450 3A4 (Homo sapiens) (UniProt P08684); assay: qHTS Assay for Inhibitors and Substrates of Cytochrome P450 3A4 (AID 884); note: potency is the fitted concentration of half-maximal effect; nearly all actives have a fitted effect of over 50% in size
# Sequence of Cytochrome P450 3A4 (Homo sapiens) (P08684 whole entry, looked up): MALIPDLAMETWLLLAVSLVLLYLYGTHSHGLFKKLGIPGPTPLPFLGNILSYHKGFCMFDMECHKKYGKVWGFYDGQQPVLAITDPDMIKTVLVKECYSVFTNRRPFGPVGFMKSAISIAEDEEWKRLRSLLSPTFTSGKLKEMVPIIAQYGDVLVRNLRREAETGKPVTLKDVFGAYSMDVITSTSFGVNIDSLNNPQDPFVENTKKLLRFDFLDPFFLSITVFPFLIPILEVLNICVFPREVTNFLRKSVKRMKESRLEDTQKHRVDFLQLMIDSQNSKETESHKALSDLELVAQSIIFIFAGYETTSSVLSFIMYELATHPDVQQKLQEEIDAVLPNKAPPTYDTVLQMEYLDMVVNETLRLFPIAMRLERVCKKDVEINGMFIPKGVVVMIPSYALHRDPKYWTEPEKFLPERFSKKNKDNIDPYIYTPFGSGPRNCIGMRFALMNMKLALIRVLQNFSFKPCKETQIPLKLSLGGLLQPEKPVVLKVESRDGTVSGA
# Procedure, shortened: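 20 nM human CYP3A4 with 25 uM Luciferin-PPXE (at KM) in 200 mM KPO4, preincubated 10 min with compound; NADPH regeneration started a 60 min RT reaction. Luciferin detected by luminescence, normalized to 57 uM ketoconazole as full inhibition.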
# [6] = target: Cytochrome P450 3A4 (Homo sapiens) (UniProt P08684); assay: qHTS Assay for Activators of Cytochrome P450 3A4 (AID 885); note: nearly all actives have a fitted effect of over 65% in size
# Procedure, shortened: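 20nM CYP3A4 + 25uM Luciferin-PPXE (=KM), 200mM KPO4; cpd 10 min RT; NADPH regen, 60 min RT; stop w/ detection buffer, 20 min; luminescence. Normalized to 57 uM ketoconazole.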
# [7] = target: Cytochrome P450 2D6 (Homo sapiens) (UniProt P10635); assay: qHTS Assay for Inhibitors and Substrates of Cytochrome P450 2D6 (AID 891); note: potency is the fitted concentration of half-maximal effect; nearly all actives have a fitted effect of over 60% in size
# Sequence of Cytochrome P450 2D6 (Homo sapiens) (P10635 whole entry, looked up): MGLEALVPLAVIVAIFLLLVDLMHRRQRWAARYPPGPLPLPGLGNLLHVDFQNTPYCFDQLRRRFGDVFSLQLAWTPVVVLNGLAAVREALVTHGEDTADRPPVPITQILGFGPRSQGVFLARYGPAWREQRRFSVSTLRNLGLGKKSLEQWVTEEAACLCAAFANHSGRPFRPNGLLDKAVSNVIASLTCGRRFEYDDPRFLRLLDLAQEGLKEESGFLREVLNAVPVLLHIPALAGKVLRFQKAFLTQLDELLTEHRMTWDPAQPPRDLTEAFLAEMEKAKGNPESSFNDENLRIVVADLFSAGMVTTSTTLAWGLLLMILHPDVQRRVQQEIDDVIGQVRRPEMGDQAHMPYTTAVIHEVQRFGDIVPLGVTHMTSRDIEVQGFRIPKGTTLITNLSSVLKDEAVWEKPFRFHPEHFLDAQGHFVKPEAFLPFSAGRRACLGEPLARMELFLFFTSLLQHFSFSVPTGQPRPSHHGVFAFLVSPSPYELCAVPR
# Procedure, shortened: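 Human CYP2D6 (5 nM) with 30 uM Luciferin-ME EGE (at Km) in 100 mM KPO4, compound preincubated 10 min, then NADPH regeneration system for 60 min at room temperature. Luciferin read by luminescence; normalized to 1.43 uM quinidine.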
# [8] = target: Cytochrome P450 2C19 (Homo sapiens) (UniProt P33261); assay: qHTS Assay for Inhibitors and Substrates of Cytochrome P450 2C19 (AID 899); note: nearly all actives have a fitted effect of over 60% in size; note: potency is the fitted concentration of half-maximal effect
# Sequence of Cytochrome P450 2C19 (Homo sapiens) (P33261 whole entry, looked up): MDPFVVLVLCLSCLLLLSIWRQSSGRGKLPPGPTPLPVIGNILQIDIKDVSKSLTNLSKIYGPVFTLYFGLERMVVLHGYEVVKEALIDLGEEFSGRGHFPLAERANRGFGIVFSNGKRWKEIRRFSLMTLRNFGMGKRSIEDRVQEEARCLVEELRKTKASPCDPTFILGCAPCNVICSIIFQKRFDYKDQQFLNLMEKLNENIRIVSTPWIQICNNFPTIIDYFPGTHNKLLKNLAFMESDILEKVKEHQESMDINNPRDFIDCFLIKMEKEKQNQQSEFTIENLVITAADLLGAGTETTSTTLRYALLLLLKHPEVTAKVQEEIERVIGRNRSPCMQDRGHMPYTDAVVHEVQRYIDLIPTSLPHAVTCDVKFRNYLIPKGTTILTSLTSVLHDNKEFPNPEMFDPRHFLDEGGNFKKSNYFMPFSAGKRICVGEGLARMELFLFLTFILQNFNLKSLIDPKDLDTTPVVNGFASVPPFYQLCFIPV
# Procedure, shortened: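 Human CYP2C19 (5nM) with Luciferin-H EGE at 10uM (its KM) in 50mM KPO4 was preincubated with compound for 10 min at 37C. NADPH regeneration started a 60 min 37C reaction. Luciferin was read by luminescence, normalized to 57uM ketoconazole.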
Compound,Potency [1],Potency [2],Potency [3],Potency [4],Potency [5],Potency [6],Potency [7],Potency [8]
COC(=O)[C@@]1(Cc2ccccc2)[C@H]2c3cc(C(=O)N4CCCC4)n(Cc4ccc(C(F)(F)F)nc4)c3C[C@H]2CN1C(=O)c1ccccc1,inactive,inactive,inactive,5.01 µM (active),3.16 µM (active),inactive,,
COC(=O)N[C@H](c1ccccc1)[C@@]1(C)C[C@@H]1[C@@H](C)C(=O)Nc1ccc2ccccc2c1,12.6 µM (active),inactive,inactive,3.98 µM (active),0.199 µM (active),inactive,0.0316 µM (active),3.16 µM (active)
COC(=O)[C@@]1(Cc2ccc(OC)cc2)[C@H]2c3cc(C(=O)N4CCCC4)n(Cc4c(CO)[nH]cc(C)c4=O)c3C[C@H]2CN1C(=O)c1ccccc1,25.1 µM (active),inactive,inactive,,,,,
CCC[C@@H]1C[C@@]1(CCC)C(NC(=O)c1ccc(-c2ccccc2)cc1)c1cccc(Cl)c1 (stereo partly drawn),inactive,inactive,inactive,,,,,
C[C@@]1(C(NC(=O)c2ccc(-c3ccccc3)cc2)c2ccc(Cl)cc2)C[C@H]1C1CCCCC1 (stereo partly drawn),inactive,inactive,inactive,,,,,
CCCC/C=C/C(NC(=O)c1ccc(-c2ccccc2)cc1)c1ccccc1 (stereo not drawn),15.8 µM (active),inactive,inactive,,,,,
CCCc1cc2c(n1Cc1cc(F)cc(F)c1)C(C)C1CN(C(=O)c3ccccc3)C(C)(C(=O)OC)C21 (stereo not drawn),inactive,inactive,inactive,6.31 µM (active),3.16 µM (active),inactive,,
Cc1cc(C(=O)N[C@H](c2ccccc2)[C@@]2(C)C[C@@H]2[C@@H](C)C(=O)Nc2ccc3ccccc3c2)n(C)n1,20 µM (active),inactive,inactive,7.94 µM (active),0.794 µM (active),inactive,,
C[C@@H](C(=O)Nc1ccc2ccccc2c1)[C@@H]1C[C@@]1(C)[C@@H](NS(=O)(=O)c1ccc(-c2ccccc2)cc1)c1ccccc1,12.6 µM (active),inactive,inactive,,,,,
COC(=O)[C@@]1(Cc2ccc(OC)cc2)[C@H]2c3cc(C(=O)N(C)C)n(CCN4CNCC4=O)c3C[C@H]2CN1C(=O)c1ccccc1,20 µM (active),inactive,inactive,,,,,
CC1=C(C(=O)OCc2ccccc2)C(c2ccccc2)NC(=O)N1CCCCCC(=O)O (stereo not drawn),20 µM (active),inactive,inactive,,,,,
CCC#CCOCC(=S)Nc1ccccc1,15.8 µM (active),inactive,inactive,,,,,
COC(=O)[C@@]1(Cc2ccc(OC)cc2)[C@H]2c3cc(C(=O)N4CCCC4)n(CCc4c[nH]c5ccc(O)cc45)c3C[C@H]2CN1C(=O)c1ccccc1,inactive,inactive,inactive,3.16 µM (active),1.58 µM (active),inactive,,
CC(=O)N1CC2(CC2)CC1c1ccccc1 (stereo not drawn),inactive,inactive,,,,,,
Cc1cc(C(=O)N[C@@H](c2ccccc2)[C@]2(C)C[C@H]2[C@@H](C)C(=O)Nc2ccc3ccccc3c2)n(C)n1,12.6 µM (active),inactive,inactive,3.98 µM (active),0.794 µM (active),inactive,,
O=C(N[C@@H](c1ccccc1)[C@@H]1C[C@H]1C(=O)O)OCc1ccccc1,20 µM (active),inactive,inactive,,,,,
COC(=O)[C@@]1(Cc2ccc(F)cc2)[C@H]2c3cc(C(=O)N(C)C)n(CCc4c[nH]c5ccc(OC)cc45)c3C[C@H]2CN1C(=O)c1ccccc1,12.6 µM (active),inactive,inactive,,,,,
COC(=O)[C@@]1(Cc2ccc(F)cc2)[C@H]2c3cc(C(=O)N(C)C)n(Cc4cccc5ccccc45)c3C[C@H]2CN1C(=O)c1ccccc1,6.31 µM (active),inactive,inactive,,,,,
COC(=O)[C@@]1(Cc2ccccc2)[C@H]2c3cc(C(=O)N4CCCC4)n(Cc4cc(F)cc5c4OCOC5)c3C[C@H]2CN1C(=O)c1ccccc1,inactive,inactive,inactive,0.316 µM (active),3.98 µM (active),inactive,,0.251 µM (active)
NCCC[C@@H](CC(=O)N[C@@H]1CCNC[C@H]1C(=O)N[C@H](CC(=O)N[C@@H](CCC(=O)O)CC(=O)O)Cc1ccccc1)NC(=O)C[C@H](CO)NC(=O)[C@@H]1CCCC[C@H]1N,inactive,inactive,inactive,inactive,,,,inactive
CCCC1(C(=O)OC)C=C2C(=C(c3ccccc3)C(=O)C2C)CN1 (stereo not drawn),15.8 µM (active),inactive,inactive,5.01 µM (active),,inactive,,7.94 µM (active)
COC(=O)[C@@]1(Cc2ccc(OC)cc2)[C@H]2c3cc(C(=O)N(C)C)[nH]c3C[C@H]2CN1C(=O)c1ccccc1,20 µM (active),inactive,inactive,3.98 µM (active),1.58 µM (active),inactive,,5.01 µM (active)
COC(=O)[C@H]1C[C@@H]1[C@H](NC(=O)c1cc(C)nn1C)c1ccccc1,20 µM (active),inactive,inactive,,6.31 µM (active),inactive,,

# Source: PubChem BioAssay (NCATS)
